# Bioassay records from PubChem BioAssay.
# CHX counter: affects cycloheximide protein synthesis inhibition readout, counter-screen; max response, %; hit rate 12% among 300,000; cell reporter, cycloheximide protein synthesis inhibition counterscreen; in the data active = max response mostly above about 13%, no sharp cut-off; inactive = mostly below about 14%; note: read at 38.3 µM for the half of the compounds with a filed dose; 0% is about no effect
# FBPA Giardia inh: inhibitors of Giardia lamblia fructose-1,6-bisphosphate aldolase. Potency, µM (doses to about 59.6 µM), inactives show at the top dose activity, negative = inhibition, usual class: inhibitors. hit rate 0.71% among 290,000. A8B2U2. purified Giardia FBPA; note: potency is the fitted concentration of half-maximal effect; % is set by controls: 0 for no effect and ±100 for the full control effect; nearly all actives have a fitted effect of over 55% in size
#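 40 nM FBPA preincubated 10 min at RT with compound (up to 57.5 uM final), then substrate plus GAPDH/TPI/NAD/arsenate coupling and diaphorase/resazurin added. Fluorescence read after 20 min at RT, 525/598 nm.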
# TbPYK inhibitor: T. brucei pyruvate kinase inhibition. Q57TT1. TbPYK enzyme, Kinase-Glo Plus ATP luminescence, 45 min. Potency, µM (highest dose often 76.8 µM), for inactives: at the top dose activity, negative = inhibition, most hits filed as inhibitors. hit rate 0.12% among 410,000; note: potency is the fitted concentration of half-maximal effect; % is set by controls: 0 for no effect and ±100 for the full control effect; nearly all actives have a fitted effect of over 50% in size
#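 T. brucei PYK with substrate was exposed to pin-transferred compounds across a concentration series, then started with 130 uM ADP (final). After 45 min at room temperature, Kinase-Glo Plus luminescence was read, normalized and curve-fitted.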
# Shiga inhibitor: blocks Shiga toxin action in Vero cells; AID 2315; inhibition, % at 38.7 µM; Vero cells, Shiga toxin protein synthesis inhibition reporter; hit rate 9.2% among 290,000; in the data active = inhibition mostly above about 28%, no sharp cut-off; inactive = mostly below about 43%; note: 0% is about no effect
# LmPK inhibitor: blocks Leishmania mexicana pyruvate kinase activity | purified LmPK, Kinase-Glo ATP luminescence, 1 h | Potency, µM (highest dose often 57.5 µM), without a hit: at the top dose activity change, negative = inhibition, usual class: inhibitors | hit rate 0.37% among 290,000 | AID 1721; note: potency is the fitted concentration of half-maximal effect; % is set by controls: 0 for no effect and ±100 for the full control effect
# Target sequence (Q27686 whole entry, looked up): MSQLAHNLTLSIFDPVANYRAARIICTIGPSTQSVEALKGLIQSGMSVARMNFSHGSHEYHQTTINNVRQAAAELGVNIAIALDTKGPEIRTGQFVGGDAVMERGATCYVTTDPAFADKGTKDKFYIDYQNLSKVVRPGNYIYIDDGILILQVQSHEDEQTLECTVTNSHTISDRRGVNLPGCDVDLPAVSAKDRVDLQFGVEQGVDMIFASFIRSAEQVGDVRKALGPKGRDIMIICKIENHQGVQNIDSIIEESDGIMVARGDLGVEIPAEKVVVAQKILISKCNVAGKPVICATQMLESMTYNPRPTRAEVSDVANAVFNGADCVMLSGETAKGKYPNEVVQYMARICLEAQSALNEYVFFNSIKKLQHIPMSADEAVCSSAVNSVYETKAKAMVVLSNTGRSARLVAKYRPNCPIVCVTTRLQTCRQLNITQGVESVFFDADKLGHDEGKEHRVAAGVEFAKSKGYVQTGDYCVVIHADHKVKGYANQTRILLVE
#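 Kinase-Glo luminescence read after 1 h RT reaction of 0.1 nM LmPK with 0.5 mM PEP and 0.1 mM ADP. Activity scaled between uninhibited and enzyme-free controls.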
# Sm TGR inh: S. mansoni TGR enzyme inhibition; Q962Y6; purified TGR, DTNB reduction, TNB absorbance 405 nm; Potency, µM (doses to about 114 µM), inactives show at the highest dose activity change, negative = inhibition, most hits filed as inhibitors; hit rate 3% among 360,000; AID 485364; note: potency is the fitted concentration of half-maximal effect; % is set by controls: 0 for no effect and ±100 for the full control effect; nearly all actives have a fitted effect of over 60% in size
#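 TGR 20 nM + NADPH 100 uM (dispensed conc.), cpd preinc 15 min RT; start with NADPH (500 uM addition) then DTNB (15 mM addition). Kinetic TNB absorbance, 405 nm filter. Four-parameter Hill fit across titration.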
# Active calls of the source: *; ? = inconclusive; · = no result given; + = active, no number; [ ] = remark or other dose. This is one part of a sample in which hits are shown more often than they occur. Unless noted, calls come from the whole dose curve; as a rule, active = well fitted curve in the direction sought with a large enough effect; inconclusive = small, poorly fitted or top-dose-only effect, or another doubt; inactive = no such curve, though single readings can be large; an effect the other way counts as inactive or inconclusive.
SMILES,CHX counter,FBPA Giardia inh,TbPYK inhibitor,Shiga inhibitor,LmPK inhibitor,Sm TGR inh
Cc1ccc(CNc2ccc(N3CCOCC3)cc2)s1,48*,-7%,-9%,93*,-17%,19%
COc1ccc(CNC(=O)CCC2N=C3c4ccccc4N=C(SCC(=O)NCCc4ccc(OC)c(OC)c4)N3C2=O)cc1 (stereo not drawn),·,·,-12%,·,·,10%
COC(=O)c1ccc(-n2nnc(-c3nc(-c4ccc5c(c4)OCO5)no3)c2C)cc1,·,·,-2%,·,·,10%
CCN(C(=O)Cn1nnc2sc3c(c2c1=O)CCC(C(C)(C)C)C3)c1cccc(C)c1 (stereo not drawn),·,·,-6%,·,·,2%
Cc1ccccc1-c1ccc(CN2CCN(C)C(CCO)C2)cc1 (stereo not drawn),11*,3%,6%,19*,0%,-5%
Cc1c(C(=O)OCCOc2ccccc2)[nH]c2c1C(=O)CCC2,29*,-10%,-7%,47*,2%,-4%
CC(C)c1ccc(C2CC(c3ccc(Br)cc3)=NN2C(N)=S)cc1 (stereo not drawn),19,1%,5%,+,1%,-4%
Cn1c(=O)n2n(c1=O)[C@H]1[C@H](O)[C@H]3O[C@@H]3/C(=N/OC[C@@H](O)COCc3ccco3)[C@@H]1CC2,·,0%[12.9 µM],·,·,·,·
Cc1ccc2c(COC(=O)CNC(=O)c3ccccc3)cc(=O)oc2c1,36*,-2%,2%,28,1%,-12%
OCC1(CO)COC(C(Cl)(Cl)Cl)OC1,·,·,2%,·,·,·
CC(C)(C)c1cc(-c2ccccc2)no1,-2,5%,3%,-5,-2%,7%
Cc1cc(N)n2nc(-c3ccccc3)cc2n1,60*,4%,-22%,89*,16µM*,-5%
CCCCC/C=C\C/C=C\CCCCCCCC(=O)NCC(=O)O,·,15%,·,·,·,·
O=C(O)/C=C/C(=O)c1ccc2c(c1)NC(=O)CO2,-2,4%,?,-21,-18%,1µM*
CC1=C(C(=O)N2CCOCC2)CC(CC(=O)NCCCCc2ccccc2)C(=O)N1CCC1=CCCCC1 (stereo not drawn),·,·,-3%,·,·,·
Cc1cccc(N2C(=O)CSC23C(=O)N(Cc2cccc(C(F)(F)F)c2)c2ccccc23)c1 (stereo not drawn),·,·,1%,·,·,8%
O=C1c2ccccc2-c2nc3ccccc3nc21,29*,-15%,-1%,52,?,-2%
Cc1ccc(Cn2nc(C)cc2C(=O)Nc2ccccc2Cl)cc1,59*,8%,-1%,147*,-1%,9%
COc1ccc(C(=O)NC(=S)Nc2ccc(CN3CCOCC3)cc2)cc1OC,-1,-10%,0%,-7,3%,20µM*
Cc1ccc(Cn2ccnc2C(=O)Nc2ccccc2)cc1,27*,-7%,-3%,87*,-1%,-1%
COCC1CCCCN1C(=O)c1cccc(OC2CCN(C(=O)C3CC3)CC2)c1 (stereo not drawn),50*,·,28%,81*,-10%,-25%
O=C1Nc2ccccc2N=C(c2ccccc2)C1Br (stereo not drawn),14,?,-13%,46*,1%,40µM*
Cc1cc(NC(=O)Nc2ccc(F)c(Cl)c2)no1,28*,-1%,9%,29*,-2%,?
CCOc1ccc(S(=O)(=O)/N=C(\N)c2ccccc2)cc1,-2,9%,-3%,17,1%,5%
Oc1[nH]c2ccccc2c1N=Nc1nc2ccccc2s1,35*,3%,4%,49*,-10%,-3%
SMILES,CHX counter,FBPA Giardia inh,TbPYK inhibitor,Shiga inhibitor,LmPK inhibitor,Sm TGR inh
O=C1CC(c2ccc(F)cc2)CC(O)=C1C1NCCc2ccccc21 (stereo not drawn),19*,6%,6%,25,3%,-27%
Cc1c(OCC(=O)NCc2ccccn2)ccc2c3c(c(=O)oc12)CCCC3,-4,·,5%,-1,14%,6%
O=C(O)c1cccc(NC(=O)c2cccc(NC(=O)C3CCCO3)c2)c1 (stereo not drawn),1,4%,-4%,-19,-9%,-8%
O=P(/C(=N/O)Sc1ccccc1)(N1CCOCC1)N1CCOCC1,-1,7%,-4%,-15,3%,13µM*
CCC(CC)C(=O)Nc1ccc(OCc2cc(=O)n3ccc(C)cc3n2)cc1,·,·,5%,·,·,2%
O=C(Nc1ccc(-c2ccccc2)cc1)c1ccco1,2,4%,9%,-3,0%,7%
Cc1ccn2cc(-c3cccc(S(=O)(=O)N4CCCC4)c3)nc2c1,19*,-17%,-3%,98,2%,-9%
O=S(=O)(NCCc1ccc2c(c1)OCCO2)c1cccs1,19*,3%,-5%,16,4%,2%
N/C(=N\OC(=O)CCC1CCCC1)c1ccc([N+](=O)[O-])cc1,19*,2%,2%,26,3%,-2%
CC(C)[C@H](NC(=O)OC(C)(C)C)C(=O)N1CCC(C(=O)N[C@@H](C)C(=O)Nc2ccc(F)cc2)CC1,-2,-6%,4%,33,-5%,0%
O=[N+]([O-])c1cc(F)cc(F)c1Nc1cc(F)cc(F)c1,·,·,2%,·,·,·
Cc1ccc(NS(=O)(=O)c2ccc(C)c(C(=O)NCC(c3ccccc3)N(C)C)c2)cc1 (stereo not drawn),·,·,2%,·,·,?
CCN(CC)c1ccc(/C=N/NC(=O)CC(C)C)cc1,47*,-2%,5%,47*,7%,3%
c1ccc2c(c1)ncn2CCn1cnc2ccccc21,-3,-5%,0%,-18,15%,-8%[11.4 µM]
CC(=O)Nc1ccc(Nc2ncnc3c2cnn3-c2ccccc2)cc1,41*,-1%,7%,50*,4%,13%
COc1ccc(Oc2ncc3nc(-c4cccc(C#N)c4)c(=O)n(CCC#N)c3n2)cc1,·,3%,·,·,·,·
Cc1noc(/C=C/c2cccs2)c1S(=O)(=O)N1CCC(C(=O)NCCCN2CCC(C)CC2)CC1,-6,5%,-7%,-19,3%,2%
COc1c(Cl)cccc1-c1cn2ccc(C)cc2n1,42*,?,-6%,81*,?,-1%
Cc1cccc(C(=O)NC2C(=O)NNC2c2ccc(Cl)cc2)c1 (stereo not drawn),-5,?,-16%,-35,0%[11.5 µM],-19%
CSc1cccc(NC(=O)/C=C/c2ccco2)c1,55*,-13%,-13%,110*,2%,1.1µM*
CCc1ccc(OCC(=O)NCC(c2ccc(OC)cc2)N2CCOCC2)cc1 (stereo not drawn),·,·,1%,·,·,-5%
CCN(CC)c1ccc(C(=O)N/N=C(\C)c2ccc(O)cc2)cc1,-1,0%,-5%,-4,4%,5%
COc1ccc(C(=O)NC(=S)Nc2ccc(CN3CCOCC3)cc2)cc1Cl,-6,·,2%,6,-9%,14µM*
COc1ccc(CNc2cc(C)ccn2)c(O)c1,25*,3%,5%,79*,4%,7.1µM*
O=C(CCC(=O)N1CCOc2ccccc21)NCCc1ccccc1,8.3*,1%,2%,12,-2%,-13%
Cc1nc2c(ccc3nc(NC(=O)c4ccc5c(c4)OCCO5)sc32)s1,45*,-10%,-18%,43,-5%,-30%
CC(=O)c1ccccc1OC(=O)c1ccc([N+](=O)[O-])o1,1,-26%,3%,27,-1%,16µM*
Nc1cc[n+](CC(=O)c2ccccc2)cc1,-1,2%,-8%,-4,-2%,-9%
O=C(NCc1nc2ccccc2[nH]1)C1=C[C@@H](C2CCCCC2)C[C@@H](OCc2ccc(CO)cc2)O1,11,-1%,1%,46*,5%,-12%
